In ChEMBL document CHEMBL3988442, “University of Dundee, Small-Polar-MMV Screening Library” (2021):
In all, about 53,000 compounds went through this assay and about 900 (1.7%) showed an effect of 50% or more. The sample as a whole holds a higher share of strong results than the screen did.

System: Mycobacterium tuberculosis
Assay: Cornell - Phenotypic assay to identify agents that inhibit growth of Mycobacterium tuberculosis
Type: functional
Design: scale not given: direction of the effect not stated beside the values
Conditions: 10 mM as filed; unlikely as a test dose

Compound | Percent Effect
N#Cc1ccc(C(=O)N2CCC3(CC2)CC3)cc1 | -6.813%
FC(F)(F)c1ccc(-c2cc(NC3CCNCC3)nc3[nH]ccc23)nc1 | 3.154%
COCCNc1cc(-c2ccccc2S(N)(=O)=O)c2cc[nH]c2n1 | 21.18%
COc1cc([C@@H]2N[C@H](c3nccs3)Cc3ccsc32)cc(OC)c1OC | 44.3%
CNC(=O)C1CN(C(=O)c2cccs2)CCN(S(C)(=O)=O)C1 (configuration not stated) | 18.15%
CCN(C)S(=O)(=O)N1CCCC(c2nc(-c3ccccc3)c[nH]2)C1 (configuration not stated) | -4.787%
CNc1cc(N2CCCC2CNCc2ccc(C)o2)ncn1 (configuration not stated) | -46.19%
c1cncc(CNCCc2cccs2)c1 | 34.29%
Cc1cn([C@@H]2CC3(CCNCC3)OC[C@@]2(C)O)c(=O)[nH]c1=O | 56.73%
CNS(=O)(=O)CC(=O)N1CCCc2cc(Br)ccc21 | -18.99%
CCN(CCn1c(=O)oc2ccccc21)CC1CCOCC1 | 48%
CCC(C)(CCO)NC(=O)c1ccon1 (configuration not stated) | -22.18%
CCn1nc(C)cc1C(=O)N1C[C@@H]2C[C@@H](c3nnc(C)[nH]3)O[C@@H]2C1 | -8.9%
COCc1nc2cc(NCc3nc(C)cs3)ccc2o1 | 107.4%
O=C(O)c1cccn1-c1ccc2c(c1)OCCO2 | 28.73%
CCc1cn[nH]c1C1CCN(c2cc(C)c3cc(OC)ccc3n2)CC1 | 4.644%
Cc1ccc(-c2ccc(Cl)nn2)cc1S(N)(=O)=O | 6.758%
COCCNc1ncc(-c2cc(C)no2)c(-c2ccco2)n1 | -34.06%
O=C(Nc1ccccc1)c1ccc(NCc2ccncc2)nn1 | 71.71%
Cc1cnc(Nc2cccc(C3CCCN3Cc3cn(C)nc3C)n2)s1 (configuration not stated) | 23.5%
CN(C)C(=O)N1C[C@@H]2CC[C@H](C1)N(Cc1nnc(-c3ccco3)o1)C2 | -11.16%
CC(C)c1cc(C(=O)N2CCN(c3ncc4c(n3)CCOC4)CC2)on1 | -0.8267%
COCCNC(=O)c1cc2c(c3ccccc3n2C)n1C(=O)N(C)C | 18.89%
CCCc1nc(C)c(C(=O)NCCN2CCN(CC)CC2)s1 | 13.14%
Cc1cccc(S(=O)(=O)N2C[C@@H]3C[C@@H](c4nnc(C)[nH]4)O[C@@H]3C2)c1 | -10.6%
O=C(NCCC1COc2ccccc2O1)c1ccc(N2CC(O)C2)nc1 (configuration not stated) | -14.99%

Compound | Percent Effect
O=C(O)C(F)(F)F.O=C1COC2(CCN(Cc3cccs3)CC2)CN1c1cncnc1 | 13.06%
CCc1ncc2c(n1)CN(Cc1nc(-c3cccs3)no1)CC2 | 23.26%
CS(=O)(=O)c1cccc(OCC(=O)N2CCCC2c2ccc[nH]2)c1 (configuration not stated) | 58.54%
Cc1cc(C)n(CC2CN(Cc3cccc(C#N)c3)CCO2)n1 (configuration not stated) | 14.78%
CN1CCOC(CN(C(=O)CCc2cnn(C)c2)c2nccs2)C1 (configuration not stated) | -11.48%
CC(C)CC(=O)N1CC[C@H]2C[C@H](c3nccs3)O[C@@H]2C1 | 29.2%
Cc1ccc(CN(CCN(C)C)Cc2c(C)nc3sccn23)o1.O=C(O)CC(O)(CC(=O)O)C(=O)O | 26.14%
Cc1nc(CN2CCO[C@@H]3CN(C(=O)CC4CC4)CC[C@@H]3C2)cs1 | 21.81%
OCCN1CCCC(c2cccc(-c3ccccc3F)n2)C1 (configuration not stated) | -3.425%
COc1cc(C(=O)N(CCC#N)Cc2ccccn2)ccc1C | 2.226%
O=C(CN1CC(c2nc(C3CC3)no2)C1)N1CCOCC1.O=C(O)C(=O)O | 59.8%
CC1=C(C#N)C(=O)NC(=O)/C1=C\c1c(C)nn(-c2ccc(C)cc2)c1O | 24.62%
O=C(NCc1ccccc1)N1CCC(Oc2ncccc2Br)CC1 | -14.28%
N#Cc1cc2c(nc1O)CCCCC2 | -24.16%
O=C(COc1ccc2c(c1)CCC2)N1CCCC(n2cccn2)C1 (configuration not stated) | -23.81%
COc1cc(C(=O)NS(=O)(=O)c2ccc(C#N)cc2)ccc1C | -19.49%
NC(=O)C1CCCN1C(=O)c1cc(C2CC2)nc2ccc(F)cc12 (configuration not stated) | -27.79%
CCOc1nnc(CN(C)C2CCCN(c3cccnn3)C2)s1 (configuration not stated) | 26.02%
Cc1cs/c(=N/C(=O)c2csc(NCC(C)C)n2)[nH]1 | 104.8%
Cc1cccc(Nc2ccc(C3CCN(Cc4ncc[nH]4)CC3)nc2)n1 | 12.85%
CS(=O)(=O)NCC1CCCN(C(=O)Nc2ccccc2N2CCCC2)C1 (configuration not stated) | 12.25%
CN(Cc1cccc(F)c1)C(=O)CN1CCCC1CCc1ccccc1 (configuration not stated) | 61.93%
CC(C)NC(=O)c1nc(COc2ccc3c(c2)OCO3)no1 | 22.39%
CNC(=O)CS(=O)(=O)NC1CCC(C)CC1 (configuration not stated) | -17.27%
Cc1cccc(CS(=O)(=O)NCc2nn(C)c3c2CCCC3)c1 | 18.68%
COCCC(=O)Nc1nccn1Cc1ccc(Br)cc1 | 27.83%

Compound | Percent Effect
Cc1nc(C)c(C(=O)N2CCc3cc(F)ccc3C2C)o1 (configuration not stated) | -6.74%
CCc1sc(-c2nnc(CNC(C)Cn3cccn3)o2)cc1C (configuration not stated) | 50.91%
Cc1nc(N[C@H]2COC[C@@H]2N2CCCC2)c2cnn(C)c2n1 | 2.791%
O=C(NCCc1cccc(Cl)c1)C1CCOCC1 | 10.9%
COCCN(Cc1ccco1)Cc1nc(-c2ccsc2)no1 | -23.17%
c1ccc(-c2cc(CN3C[C@@H]4CC[C@H](C3)N(CC3CCC3)C4)on2)cc1 | 96.75%
CCOCCCn1c(NC(=O)c2ccc(C)nc2)nc2ccccc21 | 49.04%
CC(C)C1SCC(=O)Nc2c1cnn2C(C)C (configuration not stated) | 18.65%
CCC(=O)NC(Cc1cc(N(C)C)nc(C2CC2)n1)c1ccccc1 (configuration not stated) | 47.48%
CN(CC(=O)NCCc1ccccn1)C(=O)c1cccs1 | -9.987%
Cc1cc(C(C)(O)CNC(=O)OC(C)(C)C)c(C)o1 (configuration not stated) | 14.94%
Cn1nccc1-c1cncc(C2CCCN(S(C)(=O)=O)C2)n1 (configuration not stated) | 20.84%
CC(Cn1cccn1)NCc1csc(-c2ccc(F)cc2)n1 (configuration not stated) | 35.16%
Cc1[nH]ncc1CCCNC(=O)Nc1ccc2c(c1)OC1(CCCC1)O2 | 72.51%
Cn1cc(CN2CCC(c3ccncc3)CC2)cn1 | 9.056%
CC(C)(C)c1cc(NC(=O)CNC2CCc3ncnn3C2)on1 (configuration not stated) | -1.762%
Cc1cnn(C2CCCN(C(=O)CCc3cnn(C)c3)C2)c1 (configuration not stated) | -9.516%
Cc1csc(C(C)(C)NCCOc2ccc(CC#N)cc2)n1 | -14.48%
COc1ccccc1C1(CNc2nnc(C)c(C)c2C#N)CCOCC1 | -5.763%
NC(=O)C1CCCN(c2ccc(CNC(=O)c3csnn3)cc2)C1 (configuration not stated) | -20.12%
COC(=O)c1ccc2c(-c3ccnc(NCCO)n3)c[nH]c2c1 | -4.775%
Cc1ccc(N(C)C2CCCN(C(=O)Nc3ccc(F)cc3F)C2)cc1 (configuration not stated) | 17.1%
COc1cccc(CN2CCC(CO)(Cc3ccc(Cl)cc3)CC2)c1O | 91.19%
N#Cc1cn[nH]c1NCc1cc(Br)ccc1O | -2.668%
COCc1nc2cc(NCc3ncc[nH]3)ccc2o1 | 107.7%
CCCn1c(C)c(CC(=O)NCC(C)O)c2c1CC(C)(C)CC2=O (configuration not stated) | 21.56%

Compound | Percent Effect
CCc1cc(NCCN2CCNC2=O)n2nccc2n1 | -6.964%
COc1cc(C(=O)NS(=O)(=O)c2cc(Cl)sc2Cl)ccc1OC(F)F | 83.5%
COCCN(C)CC(=O)N1C[C@@H](C)[C@](O)(C(C)C)C1 | 28.76%
c1cncc(CN2CCCCC2c2ccc(Nc3cnccn3)nc2)c1 (configuration not stated) | 29.23%
CCCc1nc(NCCc2ccccc2)c2c(n1)c(C)nn2CC | 98.38%
Cc1cccc(CN2CCC3(CCN(c4ncccn4)CC3)C2=O)c1.O=C(O)C(F)(F)F | 58.32%
Cc1ncsc1-c1nnc(C2CCCN2C(=O)Cn2cccn2)o1 (configuration not stated) | -1.275%
CC(=O)c1c(C)nn(CC(=O)Nc2ccc(Br)cc2)c1C | 109.5%
C[S+]([O-])c1nncn1CC(=O)c1cccc(Cl)c1 (configuration not stated) | 12.76%
Cc1cc(C2CCCN(C(=O)c3cccnc3)C2)ccn1 (configuration not stated) | -13.34%
OCCN1CCN(Cc2cc3c(cc2Br)OCCO3)CC1 | -50.33%
CC(C)Nc1nc(N2CCCC2)nc2c1CN(c1ncc(F)cn1)CC2 | 82.11%
CCN(Cc1nc(C)no1)C(=O)C1CC(=O)N(Cc2ccccn2)C1 (configuration not stated) | 0.6142%
CC(C)O[C@@H]1CC[C@H]2[C@H]1OCCN2C(=O)c1nn(C)c2ccccc12 | 4.286%
O=C(c1cc(COc2ccc3c(c2)OCO3)[nH]n1)N1CCCC(O)C1 (configuration not stated) | 44.89%
Cc1cc(CN(C)C(=O)C2CC(=O)N(Cc3cccnc3)C2)on1 (configuration not stated) | 14.11%
CC(C)C(=O)NCCc1cc2nc(-c3ccncc3)ccn2n1 | -48.83%
Cc1noc(C)c1CNC(=O)Nc1ccc(N2CCSCC2)cc1 | 104.5%
Cc1cc(C)n(CCN2CCC(N(C)Cc3nnc(C)n3C)C2)n1 (configuration not stated) | -7.03%
Cc1nc(CN2C[C@H]3C[C@H](C(=O)NCC4CC4)N(C)[C@H]3C2)cs1.O=C(O)C(F)(F)F.O=C(O)C(F)(F)F.O=C(O)C(F)(F)F | -25.01%
Cc1cc(N2CCC(O)(CN(C)C(=O)CCN)C2)c2cnccc2n1 (configuration not stated) | 27.99%
Cc1ccc(-c2nc(CN3CCC(N4CCNC4=O)CC3)co2)cc1 | 0.5995%
O=C(CNc1cc(-n2cnnn2)ccc1F)Nc1cc(F)ccc1F | 3.475%
O=C1CC[C@@H](CN(Cc2ccncc2)Cc2nc(-c3cccs3)no2)N1 | -23.52%
